This is a sample that favours compounds with a hit; in the whole collection about 10% have one here.
BAZ2B block: inhibitors of human BAZ2B bromodomain. Q9UIF8. AlphaScreen BAZ2B-H3K14Ac peptide displacement. Potency, µM (highest dose often 114 µM), for inactives: at the highest dose activity change, negative = inhibition, most hits filed as inhibitors. 4.4% of 360,000 active. AID 504333; note: potency is the fitted concentration of half-maximal effect; % is set by controls: 0 for no effect and ±100 for the full control effect; nearly all actives have a fitted effect of over 60% in size
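Multi-concentration screen (max 110 uM) measuring displacement of acetylated histone H3 peptide from BAZ2B by AlphaScreen, using 50 nM protein, 50 nM peptide and 10 ug/mL streptavidin donor plus Ni-chelate acceptor beads.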
JMJD2A Tudor inh: JMJD2A Tudor domain (human) inhibition. AlphaScreen JMJD2A-Tudor / H3K4me3 peptide binding. 4.4% of 390,000 active. Potency, µM (highest dose often 114 µM), inactives show at the highest dose activity change, negative = inhibition, hits mostly inhibitors; note: potency is the fitted concentration of half-maximal effect; % is set by controls: 0 for no effect and ±100 for the full control effect; nearly all actives have a fitted effect of over 50% in size
CtBP-E1A blk: inhibitors of CtBP/E1A interaction. AlphaScreen GST-E1A/His-CtBP binding, 1536-well; stronger effect = lower value. 0.49% of 340,000 active. activity change, % (no concentration beside the values); in the data active = activity change below about -65%; inconclusive = mostly about -30% to -63%; note: % is set by controls: 0 for no effect and ±100 for the full control effect
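Homogeneous bead-based format: GST-tagged E1A captured on glutathione donor beads, His-tagged CtBP on nickel acceptor beads; compounds precede bead addition by 2 h at 37 °C.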
G9a inh: inhibitors of human histone lysine methyltransferase G9a. Potency, µM (highest dose often 102 µM), inactives show at the top dose activity, negative = inhibition, actives largely listed as inhibitors. 8.8% of 350,000 active. G9a H3K9 monomethylation, AlphaScreen, 2 h. Q96KQ7; note: potency is the fitted concentration of half-maximal effect; % is set by controls: 0 for no effect and ±100 for the full control effect; nearly all actives have a fitted effect of over 75% in size
Target sequence (Q96KQ7 913-1193 limits assumed): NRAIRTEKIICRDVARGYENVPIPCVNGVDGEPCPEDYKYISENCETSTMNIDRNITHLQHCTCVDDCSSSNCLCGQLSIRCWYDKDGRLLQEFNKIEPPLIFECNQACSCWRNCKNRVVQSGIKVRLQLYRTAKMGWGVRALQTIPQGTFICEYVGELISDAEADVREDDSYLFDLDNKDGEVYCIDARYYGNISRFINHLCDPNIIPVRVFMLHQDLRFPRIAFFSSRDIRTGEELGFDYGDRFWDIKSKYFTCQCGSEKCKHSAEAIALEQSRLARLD
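Methyltransferase reactions run at room temperature for 2 h (20 nM enzyme, 500 nM biotin-H3K9 peptide, 20 uM SAM) after a 15 min compound preincubation; product detected by AlphaScreen beads and anti-H3K9me1 antibody.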
Six1-Eya2 blk: blocks human Six1 binding to Eya2; Q15475+O00167; AlphaScreen GST-Six1/His-Eya2 binding, biochemical; stronger effect = lower value; 0.56% of 360,000 active; activity change, % (no concentration beside the values); in the data active = activity change below about -65%; inconclusive = mostly about -30% to -63%; note: % is set by controls: 0 for no effect and ±100 for the full control effect
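Six1/Eya2 binding was read as AlphaScreen signal after compounds were pinned into GST-Six1 plus His-tagged Eya2 (5X stock 250/500 nM) in pH 8.0 Tris/NaCl/TCEP buffer, beads added, then incubated 1 h, 37 C, dark.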
HP1b binding inh: inhibitors of HP1-beta chromodomain binding to methylated histone tails; P83916; AlphaScreen HP1-beta / biotin-H3K9me3 peptide binding; Potency, µM (series often up to 114 µM), without a hit: at the top dose activity change, negative = inhibition, usual class: inhibitors; 0.56% of 390,000 active; AID 540317; note: potency is the fitted concentration of half-maximal effect; nearly all actives have a fitted effect of over 70% in size
Target sequence (P83916 whole entry, looked up): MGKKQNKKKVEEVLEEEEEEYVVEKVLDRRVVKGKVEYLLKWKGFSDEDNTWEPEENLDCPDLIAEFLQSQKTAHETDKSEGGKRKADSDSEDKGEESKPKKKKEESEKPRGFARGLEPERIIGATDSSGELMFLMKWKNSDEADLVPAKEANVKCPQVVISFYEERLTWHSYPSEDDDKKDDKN
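HP1-beta protein (50 nM final) preincubated 30 min at room temperature with biotinylated H3(1-18)K9me3 peptide (50 nM) in PBS pH 7.4, 0.01% Tween-20, then compound added for 30 min. AlphaScreen streptavidin donor/nickel chelate acceptor beads (10 ug/mL final), 30 min dark, luminescence read.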
Active calls of the source: *; ? = inconclusive; · = no result shown; [ ] = remark or other dose. Unless noted, calls come from the whole dose curve; as a rule, active = well fitted inhibition curve with a large enough effect; inconclusive = small, poorly fitted or top-dose-only effect; inactive = no such curve, though single readings can be large or run the other way.

SMILES	BAZ2B block	JMJD2A Tudor inh	CtBP-E1A blk	G9a inh	Six1-Eya2 blk	HP1b binding inh
Oc1cc2c(cc1O)[C@H]1c3ccc(O)c(O)c3OC[C@@]1(O)C2	35.5µM*	1.26µM*	-18.5	-147.0%[12.7 µM]	-6.9	?
CCOc1cc(C2NC(=O)c3c(sc4c3CCN(C)C4)N2)ccc1OC(=O)c1ccccc1Cl (centres undefined)	31.0%	-7.6%	·	3.6%[59 µM]	·	-3.3%
O=[N+]([O-])c1ccc2c3n([n+]([O-])c2c1)CCN=C3c1ccc(Cl)cc1	50.1µM*	?	·	-43.5%[2.33 µM]	-11.9	1.0%
CCCCc1cc(=O)oc2c3c(cc(OCC(=O)NCCCO)c12)OC(C)(C)CC3	-0.6%	-15.8%	-2.2	-2.1%	-3.4	32.4%
CC1=NN(c2ccccc2)C(=O)/C1=C/c1cc(C)n(C2CC2)c1C	?	-34.6%[11.4 µM]	·	7.0%[12.7 µM]	-3.0	25.9%
O=Cc1cn[nH]c1-c1cccc([N+](=O)[O-])c1	1.3%	-13.9%	6.0	-33.9%	-2.5	18.3%
COc1ccc2c(c1)C(C)CC(C)(C)N2C(=O)Nc1ccccc1 (centres undefined)	?	-0.3%[57.1 µM]	-20.5	22.4µM*	-24.1	5.7%
CCOC(=O)/C(=N\Nc1ccccc1Cl)N1CCN(C)CC1	6.3%	-22.8%	-4.0	-4.3%	-1.8	-13.9%
CCOC(=O)C1CCN(C/C=C/c2ccccc2[N+](=O)[O-])CC1	?	2.24µM*	-12.0	·	21.1	-16.3%
CC(=O)NCC(=O)OC(C)C(=O)Nc1ccc(C(C)=O)cc1 (centres undefined)	-2.6%	-19.8%[57.1 µM]	-3.0	20.0%[59 µM]	0.0	57.2%
O=c1ccn(C2OC(COP(=O)(O)OC3C(CO)OC(n4ccc(=O)[nH]c4=O)C3O)C(O)C2O)c(=O)[nH]1 (centres undefined)	·	·	·	-4.7%[12.7 µM]	·	·
Cc1ccc(C)c(OCCC(=O)OCC(=O)N(C)c2c(N)n(Cc3ccccc3)c(=O)[nH]c2=O)c1	11.3%	-14.4%	-3.9	0.7%	8.7	3.1%
COc1cc(NC(=O)CCl)ccc(=O)c1	·	·	-8.1	·	2.2	·
COc1ccc(C(=O)Nc2ccc(N3CCOCC3)cc2)cc1S(=O)(=O)N1CCCC1	-4.1%	-15.2%	5.3	50.1µM*	3.0	8.1%
Cc1ccc2c(C)c(C(=O)N3CCCCC3CO)oc2c1C (centres undefined)	-12.8%[57.1 µM]	-23.3%	1.6	-9.1%	2.2	56.1%
COc1cccc(C(=O)N2CCC(N3CC(C)OC(C)C3)CC2)c1 (centres undefined)	50.1µM*	6.31µM*	20.8	2.82µM*	11.4	?
CCCN(c1ccccc1CC)S(=O)(=O)c1ccc2c(c1)CC(C)N2C(=O)C1CC1 (centres undefined)	-12.0%	-7.0%	·	-32.0%[59 µM]	·	49.9%
CCOC(=O)CSc1nnc(Cc2cc(=O)[nH]c(=O)[nH]2)n1-c1ccc(Cl)cc1	-0.6%	?	-2.6	50.1µM*	7.9	4.8%
CCc1cc2c(=O)c(-c3nc4ccccc4n3C)c(COCC(=O)O)oc2cc1O	?	?	0.8	-1.5%[59 µM]	-0.2	18.2%
O=C(Nc1cccc(Br)c1)c1ccc2nc(N3C(=O)CCC3=O)sc2c1	-3.1%	-9.9%	-3.3	?	-1.1	9.9%
COc1ccccc1NC(=O)CCC(=O)Nc1ccccc1OC	7.7%	-3.0%	-8.6	5.8%[59 µM]	4.5	15.0%
O=C(C[C@H]1C[C@H](C(=O)N2CCCCC2)[C@@]2(CCc3ccccc3)c3[nH]c4cc(-c5ccco5)ccc4c3CCN2C1=O)NCCN1CCOCC1	·	39.8µM*	-5.8	·	-4.2	20µM*
COc1ccccc1CNC(=O)Cn1c(=O)oc2ccccc21	0.0%	-15.0%	·	5.0%[59 µM]	·	13.8%
Cc1ccc(Cl)cc1NCc1nnc2n1CCCCC2	2.2%	-5.8%	·	3.0%[59 µM]	·	25.0%[57 µM]
COc1cc(/C=N/NC(=O)c2ccc3ccccc3c2)ccc1Oc1ccc([N+](=O)[O-])cn1	-32.0%	25.1µM*	-21.4	1.78µM*	-28.4	11.9%
SMILES	BAZ2B block	JMJD2A Tudor inh	CtBP-E1A blk	G9a inh	Six1-Eya2 blk	HP1b binding inh
O=C(C1=C(O)C(=O)N(CC2CCCO2)C1c1cccnc1)c1ccco1 (centres undefined)	?	?	2.7	39.8µM*	-1.7	15.9%
O=C(COC(=O)c1ccccc1NC(=O)c1ccco1)Nc1ncc(Cl)cc1Cl	-1.8%	-15.2%	-3.0	?	-8.4	25.3%
COc1cc(/C=N/NC(=O)c2cc(O)cc(O)c2)ccc1OC(=O)c1ccccc1	11.2µM*	22.4µM*	?	8.91µM*	?	28.2µM*
O=C(c1cc(Cl)ccc1F)N1CCCC(Nc2ccc3c(c2)OCCO3)C1 (centres undefined)	?	?	-0.9	79.4µM*	-16.8	-12.8%
COc1ccc(S(=O)(=O)N2CCOCC2)cc1NC(=O)c1cc2ccccc2o1	3.2%	-26.8%	-7.8	44.7µM*	-13.1	10.5%
COc1ccc(C(=O)O)nc1C	14.7%	5.62µM*	·	-11.4%	-4.0	0.3%
COc1ccc(Cl)cc1NC(=O)c1nnn(Cc2cccc(C(F)(F)F)c2)c1N	-38.5%	-15.8%	·	2.0%[59 µM]	·	35.7%
c1ccc(C2Nc3cccc4cccc(c34)N2)cc1	?	?	5.9	12.6µM*	-5.0	?
O=C(NCc1ccc(F)cc1)C1CCN(S(=O)(=O)c2ccc3c(c2)CCCN3C(=O)C2CCC2)CC1	1.7%	-16.8%	·	-3.8%[59 µM]	·	11.9%[57 µM]
CCOc1ccc(N2CC(C(=O)NCCN3C(=O)S/C(=C/c4cccnc4)C3=O)CC2=O)cc1 (centres undefined)	2.8%	-8.8%	-3.9	14.1µM*	0.4	48.2%
O=C(COc1ccccc1)N/N=C/c1sc(=O)n(Cc2cccc(C(=O)O)c2)c1Cl	-30.2%	-29.7%	-7.1	?	-6.7	3.9%
CC1CC(OCC(O)C[N+]2(C)CCOCC2)CC(C)(C)C1 (centres undefined)	11.3%	-2.1%	1.6	39.8µM*	9.1	?
COc1ccc(OC)c(-c2nnc(SCC(=O)NC3CCCCC3)o2)c1	3.5%	-10.6%	-4.0	44.7µM*	-14.0	60.2%
Cc1ccc(OCC(=O)N(Cc2ccco2)Cc2ccco2)cc1	-29.6%	-34.3%	·	-31.9%[59 µM]	·	-6.6%
CC(=O)Nc1cccc(S(=O)(=O)N2CCCN(S(=O)(=O)c3ccc4c(c3)OCCO4)CC2)c1	·	-15.6%	·	·	·	·
O=C(c1cc2cc([N+](=O)[O-])ccc2oc1=O)n1cccn1	-13.8%	-20.5%	-0.6	44.7µM*	-9.0	17.5%
O=[N+]([O-])c1ccc(-c2nn(-c3ccccc3)cc2/C=N/n2c(-c3cccs3)n[nH]c2=S)cc1	0.9%	-22.1%	4.7	·	-0.2	33.1%
Cc1ccc(-n2c(=O)c3oc4ccccc4c3n(Cc3ccccc3)c2=O)cc1C	-4.8%	1.1%	·	-3.0%[59 µM]	·	29.3%
